Screening data deposited in PubChem BioAssay by National Center for Advancing Translational Sciences (NCATS).
ERG-DNA inh – qHTS for Small Molecule Inhibitors of the ERG Ets/DNA interaction; Transcriptional regulator ERG (Homo sapiens), P11308; fluorescence polarization, His-ERG Ets domain / labelled DNA; Potency, µM (highest dose often 76.9 µM), for the others: at the highest dose FP activity, negative = inhibition, hits mostly inhibitors; actives 0.028% (n = 370,000); AID 624246, 2012; active = well fitted inhibition curve with a large enough effect in the polarisation, with a control signal flat; inconclusive = small, poorly fitted or top-dose-only effect, or effect the other way, or a change in a side signal; inactive = no such curve, though single readings can be large or run the other way; the % refers to the polarisation;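 note: polarization taken with two DNA probes labelled with fluorescein and Texas red; potency is the fitted concentration of half-maximal effect; % of control where 0% means no effect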
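His-tagged ERG Ets domain (1 uM in the protein solution; 300mM KCl, 50mM Tris-HCl, 1mM EDTA, 1mM DTT, pH 7.5) received compound, then a probe mix of 5 nM fluorescein-DNA and 100nM Texas-615-DNA. Fluorescence polarization was read for both dyes.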
Giardia killer – Small Molecules that selectively kill Giardia lamblia: qHTS; Giardia lamblia trophozoite viability; activity change, % at 7.66 µM, hits read low; actives 0.15% (n = 340,000); AID 540267, 2011; in the data active = activity change below about -80%; inconclusive = between about -30% and that limit;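 note: parasites exposed to compound for two days anaerobically before the ATP read; % is set by controls: 0 for no effect and ±100 for the full control effect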
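Luminescent ATP signal served as the viability read-out, measured 15-30 min after adding ATP detection reagent to trophozoites that had been incubated with compounds for 48 hrs at 37 deg C anaerobically at 100 cells/well.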
RORg inh – qHTS for inhibitors of ROR gamma transcriptional activity; Nuclear receptor ROR-gamma (Mus musculus), P51450; Drosophila S2 Gal4-RORgamma UAS-luciferase reporter, 20 h; Potency, µM (top dose mostly 53.6 µM), inactives show at the highest dose activity change, negative = inhibition, usual class: inhibitors; actives 5.4% (n = 310,000); AID 2551, 2010; note: potency is the fitted concentration of half-maximal effect; % is set by controls: 0 for no effect and ±100 for the full control effect; nearly all actives have a fitted effect of over 60% in size
Target sequence (P51450 whole entry, looked up, the tested form may be a part): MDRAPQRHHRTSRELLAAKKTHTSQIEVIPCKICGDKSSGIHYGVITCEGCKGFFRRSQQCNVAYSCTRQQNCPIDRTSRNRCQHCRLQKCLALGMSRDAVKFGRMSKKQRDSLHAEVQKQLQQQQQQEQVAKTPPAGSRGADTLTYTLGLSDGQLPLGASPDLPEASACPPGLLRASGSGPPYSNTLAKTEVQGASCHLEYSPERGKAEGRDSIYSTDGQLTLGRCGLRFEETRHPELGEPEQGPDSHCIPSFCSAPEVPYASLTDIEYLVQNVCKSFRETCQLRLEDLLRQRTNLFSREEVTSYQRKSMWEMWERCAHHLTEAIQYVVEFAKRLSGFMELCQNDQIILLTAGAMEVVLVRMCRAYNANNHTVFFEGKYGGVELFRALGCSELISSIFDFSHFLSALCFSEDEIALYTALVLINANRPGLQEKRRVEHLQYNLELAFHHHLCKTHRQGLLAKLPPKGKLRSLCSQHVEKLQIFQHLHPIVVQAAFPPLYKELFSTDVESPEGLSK
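Compounds are pin-transferred onto Drosophila Schneider cells expressing a copper-inducible Gal4–ROR gamma transactivation domain fusion. After 1 hr, copper sulfate is added to 700 uM final; luciferase is read 20 hr later.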
VP16 counter – VP16 counterscreen qHTS for inhibitors of ROR gamma transcriptional activity | Potency, µM (doses to about 53.6 µM), without a hit: at the highest dose activity, negative = inhibition, most hits filed as inhibitors | actives 3.5% (n = 310,000) | Drosophila S2 Gal4-VP16 UAS-luciferase, luminescence, 20 h;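 note: Gal4-VP16 expression switched on by copper sulfate through the metallothionein promoter; potency is the fitted concentration of half-maximal effect; % is set by controls: 0 for no effect and ±100 for the full control effect; nearly all actives have a fitted effect of over 50% in size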
Integrin act MD – qHTS for Activators of Integrin-Mediated Alleviation for Muscular Dystrophy; alpha7betagal myoblasts, beta-gal FDG fluorescence, 48 h; Potency, µM (doses to about 38.3 µM), for inactives: top-dose activation, actives largely listed as activators; actives 0.064% (n = 350,000); AID 624291, 2012;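 note: potency is the fitted concentration of half-maximal effect; 100% = response of the positive control SU9516; nearly all actives have a fitted effect of over 60% in size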
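Alpha7betagal+/- myoblasts (passage 13) were plated 16-24 hr, then exposed to compounds (1:260 dilution of DMSO stock) for 48 hours at 37C. After MPER lysis, β-galactosidase reporter activity was read as FDG fluorescence (ex 480/em 540) after 30 minutes.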
Numbers without * were called inactive. The entries come from a sample that favours hits as a whole. Unless noted, calls come from the whole dose curve; as a rule, active = well fitted curve in the direction sought with a large enough effect; inconclusive = small, poorly fitted or top-dose-only effect, or another doubt; inactive = no such curve, though single readings can be large; an effect the other way counts as inactive or inconclusive.

Screening O=C(N/N=C/c1[nH]c2ccccc2c1Cl)c1cccc(Br)c1 returned ERG-DNA inh 10%, Giardia killer 6, RORg inh 3.2µM*, VP16 counter 7.9µM* and Integrin act MD 0%.
Screening Cc1cccc(NC(=O)NCc2ccc3c(c2)cc(C)n3C)c1 returned ERG-DNA inh inconclusive, Giardia killer 5, RORg inh -16%, VP16 counter inconclusive and Integrin act MD -17%.
For CCOC(=O)CSc1ccc(C(=O)Nc2ccc(OC)cc2)cn1 the results were ERG-DNA inh -2%, Giardia killer -3, RORg inh -9%, VP16 counter 6% and Integrin act MD -8%.
`CCn1c(CCc2ccccc2)n[nH]c1=S` gave ERG-DNA inh -6%, Giardia killer 6, RORg inh 8.9µM*, VP16 counter inconclusive and Integrin act MD -9%.
For Cc1nc2oc3ccc(Cl)cc3c(=O)c2cc1C(=O)O the results were ERG-DNA inh 3%, Giardia killer 12, RORg inh -16%, VP16 counter inconclusive and Integrin act MD -11%.
Fc1cccc(NC(=S)N2CCc3ccccc32)c1 was read as ERG-DNA inh 2%, Giardia killer 12, RORg inh 8.9µM*, VP16 counter inconclusive and Integrin act MD 1%.
`C=CCN1C(=O)NC(c2ccccc2)(C(F)(F)F)S/C1=C(\C#N)c1nnc(N2CCOCC2)n1-c1ccccc1` (stereo not drawn) gave ERG-DNA inh 4%, Giardia killer -5, RORg inh 5.6µM*, VP16 counter 13µM* and Integrin act MD -41%.
Screening CC(=O)Nc1ccc(S(=O)(=O)Nc2ccc3c(c2)C(=O)OC3)cc1 returned RORg inh inconclusive and VP16 counter 11µM*.
Screening O=C(NNC(=O)C1CC1c1ccccc1)c1cccc([N+](=O)[O-])c1 (stereo not drawn) returned ERG-DNA inh -16%, Giardia killer 9, RORg inh 25%, VP16 counter -13% and Integrin act MD 19%.
`COc1ccc(CNc2ccc3c(c2)ncn3-c2ccccc2OC)cc1` gave Giardia killer -2, RORg inh 18µM*, VP16 counter inconclusive and Integrin act MD -33%.
CC(=O)c1ccc(NC(=S)N2C(C)CCCC2C)cc1 (stereo not drawn) was read as RORg inh 0% and VP16 counter 4%.
For Cc1csc2c(N3CCN(C(=O)c4ccc(C(C)(C)C)cc4)CC3)ncnc12 the results were ERG-DNA inh -5%, Giardia killer 22, RORg inh inconclusive, VP16 counter inconclusive and Integrin act MD -54%.
O=C(N/N=C/c1cccc2ccccc12)c1cccs1 was read as ERG-DNA inh 16%, Giardia killer 3, RORg inh -29%, VP16 counter 0% and Integrin act MD 8%.
Screening O=C(CCN1CCc2ccccc21)c1ccc2c(c1)OCCO2 returned ERG-DNA inh 1%, Giardia killer 10, RORg inh -19%, VP16 counter 11µM* and Integrin act MD -55%.
For Cc1ccc(Cn2c(C)c(CNCc3ccc(OC(C)C)cc3)c(C(=O)O)c2C)cc1 the results were ERG-DNA inh 7%.
For C/C(Cc1ccccc1)=N\NC(=O)c1ccc(F)cc1 the results were ERG-DNA inh -11%, Giardia killer 3, RORg inh -13%, VP16 counter inconclusive and Integrin act MD -19%.
For COc1cccc2sc(Nc3nnc(-c4ccc(F)cc4)o3)nc12 the results were ERG-DNA inh 2%, Giardia killer -4, RORg inh 2.2µM*, VP16 counter 5µM* and Integrin act MD -14%.
COc1cc(C#Cc2c(-c3cncn3C)n(C)c3ccc(Br)cc23)cc(OC)c1 was read as ERG-DNA inh 2%, Giardia killer -8 and Integrin act MD 0%.
